Most compounds without a hit are left out; they make up all but 21% or so of the library.
Pf growth 96h: P. falciparum growth inhibition at 96 hour, primary screen for plastid delayed-death inhibitors. P. falciparum luciferase reporter growth, 96 h. Potency, µM (series often up to 28.7 µM), for inactives: at the highest dose activity change, negative = inhibition, actives largely listed as inhibitors. 6.9% of 320,000 active; also: potency is read from the fitted curve at half-maximal effect; % is scaled to controls: 0 for no effect and ±100 for the full control effect
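Readout is luminescence from an integrated firefly luciferase in P. falciparum. Red cells, 2% hematocrit and 0.05% parasitemia final, were cultured with compound through two parasite generations (96 hours) at 37 C, 5% CO2.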
CHX counter-1: counter-screen hit for Shiga toxin inhibitors, cycloheximide. cell reporter, cycloheximide protein synthesis inhibition counterscreen. max response, %. 12% of 300,000 active; in the data active = max response mostly above about 13%, no sharp cut-off; inactive = mostly below about 14%; also: read at 38.3 µM for the half of the compounds with a filed dose; 0% is about no effect
Shiga toxin inh: inhibitors of Shiga toxin in Vero cells. 9.2% of 290,000 active. AID 2315. Vero cells, Shiga toxin protein synthesis inhibition reporter. inhibition, % at 38.7 µM; in the data active = inhibition mostly above about 28%, no sharp cut-off; inactive = mostly below about 43%; also: 0% is about no effect
Pf growth 48h: inhibits P. falciparum growth in the first generation, 48 h | P. falciparum luciferase growth in erythrocytes, 48 h | Potency, µM (titrated, usually from 28.7 µM), inactives show top-dose activity change, negative = inhibition, most hits filed as inhibitors | 5.9% of 310,000 active | AID 504832; also: potency is read from the fitted curve at half-maximal effect; % is scaled to controls: 0 for no effect and ±100 for the full control effect
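Luminescence readout; reporter = integrated firefly luciferase in P. falciparum. RBC culture at 2% hematocrit, 0.1% parasitemia final, 37 C/5% CO2; decreased signal taken as growth inhibition.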
CHX counter-2: counter-screen for Shiga toxin inhibitors: cycloheximide protein synthesis block. shares compounds with Shiga toxin inh. Cycloheximide counterscreen, protein synthesis reporter, Shiga toxin assay. Potency, µM (doses to about 38.3 µM), without a hit: at the top dose activity (activation), usual class: activators. 3% of 510 active. AID 2318; calls by dose curve; also: potency is read from the fitted curve at half-maximal effect; 0% is about no effect
* marks the source's active call; other numbers are inactive results; [ ] = another dose, or the depositor's remark. Unless noted, calls follow the shape of the dose curve; as a rule, active = well fitted inhibition curve with a large enough effect; inconclusive = small, poorly fitted or top-dose-only effect, or another doubt; inactive = no such curve, though single readings can be large or run the other way.

What do the screens show for `CC1CCCC(NC(=O)C2N(CCCN3CCCC3)C(=O)C3C(C(=O)Nc4cccc(Cl)c4)C4C=CC32O4)C1C` (stereo unspecified)?
Pf growth 96h: 27.2%; CHX counter-1: -3.2; Shiga toxin inh: -12.4; Pf growth 48h: inconclusive

What do the screens show for `Cc1cccc(NC(=O)CCc2nnc3ccc(N4CCC(C)CC4)nn23)n1`?
Pf growth 96h: inconclusive; CHX counter-1: -3.5; Shiga toxin inh: 21.1; Pf growth 48h: inconclusive

How did Cc1cc(C)c(NC(=O)CNC(=O)c2cc([N+](=O)[O-])ccc2N2CCOCC2)c(C)c1 do in these assays?
Pf growth 96h: 2.0%; Pf growth 48h: inconclusive

What do the screens show for `Cc1nnc(NC(=O)C2COc3ccccc3O2)s1` (stereo unspecified)?
CHX counter-1: 14.8; Shiga toxin inh: 98.8*; Pf growth 48h: 184.7%; CHX counter-2: inconclusive

Results for O=C(NCCc1nnc2ccc(NCCCN3CCOCC3)nn12)c1ccccc1F ?
Pf growth 96h: 34.4%; CHX counter-1: 1.3; Shiga toxin inh: -7.3; Pf growth 48h: 6.9%

Results for CCN(CCNC(=O)C1CCN(Cc2nc(-c3cccc(Cl)c3)oc2C)CC1)c1ccccc1 ?
Pf growth 96h: inconclusive; CHX counter-1: 10.4; Shiga toxin inh: 104.7*; Pf growth 48h: inconclusive; CHX counter-2: -2.0%

Results for Cc1ccc(NC2=NCC(=O)N2C2CCCC2)cc1 ?
Pf growth 96h: 5.86µM*; CHX counter-1: 7.2; Shiga toxin inh: 57.9*; Pf growth 48h: 15.1%; CHX counter-2: -1.9%

How did O=C(NCCn1cccn1)C1CCC(=O)N(CCc2ccccc2)C1 (stereo unspecified) do in these assays?
Pf growth 96h: 13.1µM*; CHX counter-1: -6.1; Shiga toxin inh: 7.2; Pf growth 48h: 5.6%

Results for CCOC(=O)C1=C(O)/C(=C\c2ccc(CNC(=O)C(=O)Nc3ccccc3)o2)N=C1C ?
CHX counter-1: 4.1; Shiga toxin inh: 42.3*; Pf growth 48h: -2.2%; CHX counter-2: 0.6%

What do the screens show for `CCOC(=O)Cc1csc(NC(=O)CSc2ncnc3c2cnn3-c2ccc(OC)cc2)n1`?
Pf growth 96h: inconclusive; CHX counter-1: 19.0; Shiga toxin inh: 81.0*; Pf growth 48h: 9.28µM*; CHX counter-2: inconclusive

How did O=C(CCS(=O)(=O)c1ccccc1)Nc1ccc(S(=O)(=O)Nc2ncccn2)cc1 do in these assays?
Pf growth 96h: inconclusive; CHX counter-1: -3.2; Shiga toxin inh: 4.8; Pf growth 48h: inconclusive

How did CC(OC(=O)c1ccc2c(=O)n3c(nc2c1)CCC3)C(N)=O (stereo unspecified) do in these assays?
Pf growth 96h: 22.6%; CHX counter-1: 10.9; Shiga toxin inh: 51.2*; Pf growth 48h: 19.6%; CHX counter-2: 1.4%

How did C[C@@H]1CC=C[C@H]2[C@H]1C(=O)N(Cc1ccccc1)[C@H]2c1ccc(C(F)(F)F)cc1 do in these assays?
Pf growth 96h: inconclusive; CHX counter-1: -1.2; Shiga toxin inh: -5.0; Pf growth 48h: inconclusive

What do the screens show for `Nc1nc(-c2nn(Cc3ccccc3F)c3ncccc23)ncc1C1CC1`?
CHX counter-1: 2.4; Shiga toxin inh: 28.0*; CHX counter-2: 3.2%

Results for COc1ccc2nc3cc(Cl)ccc3c(NCCCN3CCN(CCCNc4c5ccc(Cl)cc5nc5ccc(OC)cc45)CC3)c2c1 ?
CHX counter-1: 10.2; Shiga toxin inh: 34.2*; CHX counter-2: -0.3%

Results for COc1ccc(S(=O)(=O)NCC(=O)NCc2cc(=O)n(C)c(=O)n2C)cc1C ?
Pf growth 96h: inconclusive; CHX counter-1: -1.9; Shiga toxin inh: -6.2; Pf growth 48h: inconclusive

How did Clc1ccc(OCCCCSc2ncccn2)cc1 do in these assays?
Pf growth 96h: 64.4%; CHX counter-1: 12.1; Shiga toxin inh: 20.0

How did COc1ccc(C2CC23N=C(c2ccccc2)OC3=O)cc1 (stereo unspecified) do in these assays?
Pf growth 96h: 10.8%; CHX counter-1: -2.1; Shiga toxin inh: -2.9; Pf growth 48h: -5.1%

How did Cc1cc(C(=O)COC(=O)c2ccc[nH]c2=O)c(C)n1-c1ccccc1F do in these assays?
Pf growth 96h: 89.3%; CHX counter-1: 0.9; Shiga toxin inh: -19.2; Pf growth 48h: 118.7%

Results for CN1CCc2c(sc3c2C(=O)NC(c2ccc4c(c2)OCO4)N3)C1 (stereo unspecified) ?
Pf growth 96h: -2.8%; CHX counter-1: 15.3; Shiga toxin inh: 29.1*; Pf growth 48h: 4.7%; CHX counter-2: 4.2%

What do the screens show for `COC(=O)c1ccc(NC(=O)Cc2ccc(F)cc2)cc1`?
Pf growth 96h: 59.5%[1.15 µM]; CHX counter-1: 13.6; Shiga toxin inh: 151.3*; Pf growth 48h: -34.2%[1.15 µM]; CHX counter-2: inconclusive

What do the screens show for `COc1ccc(N=C2S/C(=C\c3ccc(C)o3)C(=O)N2CC(C)C)cc1`?
Pf growth 96h: 3.29µM*; CHX counter-1: 8.2; Shiga toxin inh: -2.9

Results for Cc1nn(-c2ccc(C(=O)O)cc2)c2c1C(=O)CC(C)(C)C2 ?
Pf growth 96h: -17.3%; CHX counter-1: -1.7; Shiga toxin inh: 80.9*; Pf growth 48h: 22.9%; CHX counter-2: -4.8%

Results for NCCN ?
Pf growth 96h: -9.0%; Pf growth 48h: -1.6%

What do the screens show for `CCC(C)c1cc([N+](=O)[O-])cc([N+](=O)[O-])c1OC(C)=O` (stereo unspecified)?
CHX counter-1: 7.5; Shiga toxin inh: 25.0*; CHX counter-2: 1.3%

How did COc1ccc(-c2ccc(-c3noc(-c4cccc(OC)c4)n3)c(OC)n2)cc1 do in these assays?
Pf growth 96h: inconclusive; CHX counter-1: -2.1; Shiga toxin inh: -16.6; Pf growth 48h: 29.0%

Results for CNC(=S)N(CCCn1ccnc1)Cc1c(F)cccc1Cl ?
Pf growth 96h: inconclusive; CHX counter-1: -2.8; Shiga toxin inh: 26.9; Pf growth 48h: inconclusive

What do the screens show for `COc1cc2c(cc1OC)C(c1ccc(Br)cc1)NC(=O)C2` (stereo unspecified)?
Pf growth 96h: 0.0%; CHX counter-1: -2.6; Shiga toxin inh: -9.5; Pf growth 48h: inconclusive

How did CCOc1c2ccc(C(=O)NCCc3cccs3)cc2nn1CC do in these assays?
Pf growth 96h: 127.0%; CHX counter-1: 48.1*; Shiga toxin inh: 89.1*; Pf growth 48h: 0.0%

What do the screens show for `Cc1cc(C)n(-c2nc(SCCN(C)C)c3c4c(sc3n2)COC(C)(C)C4)n1`?
Pf growth 96h: 1.47µM*; CHX counter-1: -4.3; Shiga toxin inh: 80.5*; Pf growth 48h: 1.85µM*; CHX counter-2: -4.9%

How did Cc1ccc(NC(=O)COC(=O)c2ccccc2Nc2ccccc2)cc1 do in these assays?
Pf growth 96h: -21.6%; CHX counter-1: 3.5; Shiga toxin inh: 13.2; Pf growth 48h: 1.1%

Results for O=C(O)[C@@H](O)[C@@H](O)[C@H](O)[C@H](O)CO ?
Pf growth 96h: 8.49µM*; Pf growth 48h: 6.01µM*

Screening data as filed in PubChem BioAssay.
